# In the supplement of paper PMC6555819:
# Tests used:
# Assay in all cases: PBM binding z-score (relative to random genomic background probes); higher = stronger binding; sequences stand for … in GC…GCGATTGACAGCGTAGAATGAAGG
# [1] = system: PPARg:RXRa DBDmut IVT, anti-RXR (DBD mutation: RXRa K156A/R161A, NR concentration 270 nM, RXRa partner concentration 90 nM)
# Procedure, shortened: (§1)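 Probes were double-stranded and carried 34-nt variable regions with direct-repeat seeds, single-nucleotide variants, half-site ablations and random human genomic background sequences, printed on custom Agilent 4×180K protein-binding microarrays. Arrays were incubated 1 h with ligand-free nuclear receptor dimers in PBS pH 7.4, 2% milk, 0.02% Triton X-100, 1 mM DTT, 0.2 mg/mL BSA and 0.4 mg/ml salmon testes DNA. Antibodies against each partner (one per run) detected binding, and scanned fluorescence was regression-normalized. Binding z-scores use the random background probes as reference.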
# [2] = system: PPARg:RXRa IVT, anti-PPARg (NR concentration 270 nM, RXRa partner concentration 90 nM)
# Procedure, shortened: as §1
# [3] = system: PPARg DBDmut IVT, anti-PPARg (DBD mutation: PPARg1 K132A/R137A, NR concentration 270 nM)
# Procedure, shortened: as §1
# [4] = system: PPARg homodimer (NR concentration 180 nM)
# Procedure, shortened: as §1
# [5] = system: PXR:RXRa (NR concentration 270 nM, RXRa partner concentration 90 nM)
# Procedure, shortened: as §1
# [6] = system: PXR homodimer (NR concentration 270 nM)
# Procedure, shortened: as §1
# [7] = system: RARa:RXR (NR concentration 270 nM, RXRa partner concentration 90 nM)
# Procedure, shortened: as §1
# [8] = system: RARa homodimer (NR concentration 270 nM)
# Procedure, shortened: as §1
# [9] = system: RARb:RXRa (NR concentration 270 nM, RXRa partner concentration 90 nM)
# Procedure, shortened: as §1
# [10] = system: RARb homodimer (NR concentration 270 nM)
# Procedure, shortened: as §1
# [11] = system: RARg:RXRa (NR concentration 270 nM, RXRa partner concentration 90 nM)
# Procedure, shortened: as §1
# [12] = system: RARg homodimer (NR concentration 270 nM)
# Procedure, shortened: as §1
# [13] = system: RXRa DBDmut IVT, anti-RXR (DBD mutation: RXRa K156A/R161A, NR concentration 90 nM)
# Procedure, shortened: as §1
# [14] = system: RXRa homodimer (NR concentration 180 nM)
# Procedure, shortened: as §1
# [15] = system: THRa:RXRa (NR concentration 90 nM, RXRa partner concentration 90 nM)
# Procedure, shortened: as §1
# [16] = system: THRa homodimer (NR concentration 90 nM)
# Procedure, shortened: as §1
# [17] = system: VDR homodimer (NR concentration 270 nM)
# Procedure, shortened: as §1
# [18] = system: VDR:RXRa (NR concentration 270 nM, RXRa partner concentration 90 nM)
# Procedure, shortened: as §1
Sequence,PBM binding z-score [1],PBM binding z-score [2],PBM binding z-score [3],PBM binding z-score [4],PBM binding z-score [5],PBM binding z-score [6],PBM binding z-score [7],PBM binding z-score [8],PBM binding z-score [9],PBM binding z-score [10],PBM binding z-score [11],PBM binding z-score [12],PBM binding z-score [13],PBM binding z-score [14],PBM binding z-score [15],PBM binding z-score [16],PBM binding z-score [17],PBM binding z-score [18]
CGAACTAGGACACCAGGACAGTGAAGAGGTTGGA,6.02,5.32,-0.0745,0.381,-0.661,-0.233,-0.0962,0.279,0.552,0.545,0.367,0.797,0.0708,0.0879,1.83,1.24,0.472,–
CGAACTAGGTCAAAGGACTGTGAAAGGCGACGTA,8.23,8,0.977,1.41,0.827,-0.596,1.86,-0.095,3.58,2.43,3.69,4.11,1.71,2.93,2.19,-0.114,-0.0761,1.14
ATATGTATGTTAGGGTCATTCAGAAAGTAGGGAA,2.61,3.27,2.23,2.64,4.24,1.37,4.82,1.45,3.15,3.03,3.74,2.71,2.73,4.9,4.06,3.17,3.27,4.38
ACATGTAGGTTAGGGTCATTCAGAAAGTAGGGAA,5.77,5.83,3.59,3.84,4.47,2.63,5.07,1.97,3.61,3.51,4.16,3.32,3.02,5.14,4.05,3.66,3.75,–
ATATGTAGGCTAGGGTCATTCAGAAAGTAGGGAA,4.03,4.85,0.962,1.74,3.55,1.05,4.04,1.2,3,2.44,3.25,2.17,2,4.11,3.74,2.36,2.49,3.8
CGAACTAGGTCACCAGGATAGTGAAGAGGTTGGA,8.36,8.68,2.4,2.57,1.4,-0.0879,2.59,0.146,4.2,3.4,4.23,5.43,1.26,3.14,3.3,1.45,0.463,–
CGAACTAGGTCAACGGACAGTGAAAGGCGACGTA,8.1,8.37,-0.094,1.63,0.839,-0.0597,1.77,-0.351,3.89,2.82,4.11,4.8,1.34,3.39,2.36,0.45,0.394,–
CGAACTAGGTCAAAGGAAAGTGAAAGGCGACGTA,7.92,8.23,1.64,0.636,0.854,-0.0237,1.65,0.526,3.55,2.25,3.46,4.01,1.15,2.39,1.95,0.083,0.538,0.89
ATATGTAGGATAGGGTCATTCAGAAAGTAGGGAA,2.75,3.63,1.68,2.36,3.47,1.46,4.19,1.52,2.69,2.75,3.19,2.22,1.78,4.32,3.59,2.24,3.42,3.79
CGAACTAGGTCATCAGGACAGTGAAGAGGTTGGA,7.93,8.18,0.121,1.34,1.32,0.123,2.27,0.72,3.9,3.22,4.14,4.73,1.67,2.99,3.38,1.97,0.876,1.89
CGAACTAGGTCAAAGGACAATGAAAGGCGACGTA,7.79,8.35,0.575,1.69,1.5,0.00867,2.52,0.325,3.85,3.04,4.01,4.77,1.13,3.35,2.67,0.783,0.585,1.73
CGAACTAGGTCACCAGGACAGTCAAGAGGTTGGA,8.33,8.73,2.35,2.43,1.51,0.0182,2.72,0.536,4.28,3.44,4.37,5.18,1.24,3.33,3.46,1.89,0.612,–
ATATGTAGGGTAGGGTCATTCAGAAAGTAGGGAA,6.28,5.96,4.11,2.93,4.39,2.67,4.44,2.33,3.21,3.53,3.55,2.77,2.93,4.34,4.11,3.7,4.73,–
CGAACTATGTCAAAGGACAGTGAAAGGCGACGTA,3.02,3.26,0.207,0.527,-0.558,-0.587,-0.379,-0.181,1.45,1.14,1.08,1.39,-0.18,0.00503,0.122,-0.538,-0.0132,-0.0394
CGCACTAGGTCAAAGGACAGTGAAAGGCGACGTA,7.3,8.16,0.801,0.993,1.27,0.0363,2.25,0.165,3.84,3.01,4.03,4.5,1.95,2.87,2.68,0.793,0.314,1.35
CGAACTAGGTCAAAGGACAGTCAAAGGCGACGTA,8.1,8.4,2.46,1.64,1.39,-0.21,2.49,0.35,3.87,3.04,4.11,4.5,1.74,3.05,2.54,0.161,0.43,1.69

Sequence,PBM binding z-score [1],PBM binding z-score [2],PBM binding z-score [3],PBM binding z-score [4],PBM binding z-score [5],PBM binding z-score [6],PBM binding z-score [7],PBM binding z-score [8],PBM binding z-score [9],PBM binding z-score [10],PBM binding z-score [11],PBM binding z-score [12],PBM binding z-score [13],PBM binding z-score [14],PBM binding z-score [15],PBM binding z-score [16],PBM binding z-score [17],PBM binding z-score [18]
CGAACTAGGTCAAAGGACCGTGAAAGGCGACGTA,7.75,8.21,0.0403,0.811,0.907,-0.51,1.44,-0.512,3.69,2.22,3.5,4.44,1.42,2.86,2.23,0.043,0.238,1.03
ATATGTAGGTTAGGGTCATTCAGAAAGTAGGGAA,6.61,6.95,3.49,3.86,4.66,2.12,5.52,2.73,3.34,3.49,4.11,3.21,2.68,5.53,3.97,3.55,4.01,–
CGAACTAGGTCACCTGGACAGTGAAGAGGTTGGA,8.17,8.6,-0.299,1.42,1.46,0.15,2.53,-0.115,4.05,3.36,4.43,5.32,1.49,3.36,3.1,1.2,0.466,2.34
CGAACTAGGTCACCATGACAGTGAAGAGGTTGGA,7.11,8.4,1.33,1.97,1.4,-0.124,2.42,0.707,4.23,3.31,4.27,5.26,1.18,3.17,2.99,1.41,0.264,1.78
CGAACTAGGTCAAATGACAGTGAAAGGCGACGTA,7.89,8.48,2.82,2.37,1.34,0.00572,2.23,0.892,4.02,2.7,4.37,4.97,2.03,3.11,2.6,0.29,0.337,–
CGAACTAGGCCAAAGGACAGTGAAAGGCGACGTA,5.96,5.66,-0.194,0.351,-0.549,-0.424,-0.24,-0.451,1.33,0.837,0.441,1.2,-0.376,0.196,-0.277,-0.915,-0.627,–
CGAACTAGGTCACCAGGAGAGTGAAGAGGTTGGA,8.2,8.65,3.69,2.38,1.22,-0.0382,2.45,-0.347,4.04,3.18,4.34,5.04,1.08,3.02,2.98,1.09,0.207,1.71
CGTACTAGGTCAAAGGACAGTGAAAGGCGACGTA,7.43,8,1.47,2.5,1.14,0.0831,2.27,0.22,3.85,2.87,4.02,4.76,1.91,3.01,2.51,0.4,0.647,–
ATACGTAGGTTAGGGTCATTCAGAAAGTAGGGAA,0.761,2.44,0.669,3.09,4.27,1.89,4.85,1.86,3.39,3.19,4.12,3.37,2.35,5.33,4.07,2.92,3.67,–
CGAACTAGGTCAAAGGACAGTGATAGGCGACGTA,8.07,8.07,0.359,1.45,1.14,-0.148,2.05,0.153,3.95,3.06,3.97,4.98,1.56,3.26,2.56,0.594,0.324,–
ATATGTAGGTTAGGGTCCTTCAGAAAGTAGGGAA,6.21,6.11,1.93,1.37,0.573,0.477,0.72,0.953,1.03,0.958,0.561,0.821,0.642,0.851,1.21,0.898,0.793,–
ATATGTAGGTTAGGGTCATTCATAAAGTAGGGAA,6.2,7.14,4.07,4.85,4.73,2.83,4.99,2.19,3.63,3.59,4.05,3,2.76,5.31,4.21,3.65,4.32,–
CGATCTAGGTCAAAGGACAGTGAAAGGCGACGTA,7.67,8.1,1.86,2.2,0.913,-0.421,2.13,0.262,3.79,2.74,3.63,4.58,1.7,2.76,2.62,0.472,0.297,–
CGAACTATGTCACCAGGACAGTGAAGAGGTTGGA,4.52,3.71,0.886,0.475,-0.0276,-0.042,0.322,0.192,0.847,0.797,0.591,0.719,-0.0649,0.602,1.66,0.878,0.455,–
ATTTGTAGGTTAGGGTCATTCAGAAAGTAGGGAA,5.45,5.62,3.63,4.01,4.55,3.09,5.22,4.03,3.86,3.88,4.4,3.72,2.82,5.6,4.17,3.71,4.56,–
CGAACTAGGTCCAAGGACAGTGAAAGGCGACGTA,0.968,1.2,-0.593,-0.32,-0.326,-0.337,-0.0342,-0.625,0.398,0.38,0.00598,0.386,0.946,0.00981,1.39,0.672,-0.041,–
